Assay outcomes from PubChem.
GLP1R inv ag = acts as inverse agonist at human GLP-1 receptor. Potency, µM (doses to about 38.3 µM), actives largely listed as inhibitors. HEK293 GLP-1R CRE-luciferase, luminescence, 24 h; GLP-1R form is constitutively active. AID 624417. 1.6% of 410,000 active; also: nearly all actives have a fitted effect of over 55% in size
Target sequence (P43220 whole entry, looked up): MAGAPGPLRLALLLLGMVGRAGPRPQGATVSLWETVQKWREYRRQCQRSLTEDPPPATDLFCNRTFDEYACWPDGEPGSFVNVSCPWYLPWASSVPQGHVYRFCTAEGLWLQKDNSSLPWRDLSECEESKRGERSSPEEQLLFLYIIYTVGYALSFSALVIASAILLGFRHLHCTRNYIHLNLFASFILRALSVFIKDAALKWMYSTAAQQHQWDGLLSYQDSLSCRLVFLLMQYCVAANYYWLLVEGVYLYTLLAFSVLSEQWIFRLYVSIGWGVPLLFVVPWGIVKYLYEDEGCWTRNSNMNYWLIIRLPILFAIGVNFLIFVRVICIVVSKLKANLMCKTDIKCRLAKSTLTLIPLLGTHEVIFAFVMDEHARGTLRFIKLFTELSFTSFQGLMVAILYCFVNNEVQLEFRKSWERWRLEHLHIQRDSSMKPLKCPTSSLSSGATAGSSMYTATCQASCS
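Readout was luciferase luminescence, measured 12 min after detection reagent at room temperature. Beforehand, GLP-1R reporter HEK293 cells had sat 12 h, then received compounds for 24 hr at 37 deg C.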
GLP-1R agonist = activates the human GLP-1 receptor; P43220; HEK293 GLP-1R CRE-luciferase, luminescence, 4-6 h; cells express a hypersensitive GLP-1R form; Potency, µM (doses to about 45.6 µM), most hits filed as activators; 0.007% of 380,000 active; AID 624172
GLP1R cytotox = cytotoxicity in counter-screen for GLP-1R inverse agonists; HEK293 cAMP-luciferase reporter cells, luminescence, 24 h; Potency, µM (highest dose often 38.3 µM), most hits filed as inhibitors; 0.13% of 410,000 active; AID 624418;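 also: loss of luciferase light is scored as toxicity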
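Luminescence readout: signal drop marks cytotoxicity. Plated cells grew 12 h at 37 °C, 5% CO2, received 23 nL compound for 24 h, then got luciferase reagent, read after 12 min at RT.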
PTHR1 ag = activates the human parathyroid hormone receptor PTHR1; Q03431; HEK293 GP2 PTHR1 cells, GloSensor cAMP luminescence, 1 h; Potency, µM (highest dose often 115 µM), usual class: activators; AID 743266; 0.075% of 410,000 active; also: nearly all actives have a fitted effect of over 55% in size
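HEK-293-derived GP2 cells expressing PTHR1 and a GloSensor cAMP reporter, 3,000/well, plated overnight, given luciferin plus IBMX (each 0.5 mM as added) for 1 h at 37 °C, then compound for 1 h at 37 °C. Luminescence was read after 15 min at room temperature.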
Hits are given with their value; – = inactive; ? = inconclusive; · = no result shown; [ ] = dose if it differs, or a comment. An excerpt weighted towards active compounds, which were near 1.7% of everything screened. Calls follow the shape of the dose curve; as a rule, active = well fitted curve in the direction sought with a large enough effect; inconclusive = small, poorly fitted or top-dose-only effect, or another doubt; inactive = no such curve, though single readings can be large; an effect the other way counts as inactive or inconclusive.

SMILES	GLP1R inv ag	GLP-1R agonist	GLP1R cytotox	PTHR1 ag
S=C(Nc1ccc(Cl)c(Cl)c1)NC1CCN(Cc2ccccc2)CC1	3.16µM	–	?	–
O=C(CCCN1C(=O)/C(=C/c2cccc(Br)c2)SC1=S)N1CCOCC1	–	–	–	–
COc1ccccc1CN1CCC(CNS(=O)(=O)c2cc(-c3cc(C)no3)ccc2OC)CC1	11.2µM	–	–	–
Cc1ccccc1Cn1c(CN2CCC(C(=O)NCCc3ccccc3)CC2)cc2ccccc21	11.2µM	·	–	–
Cc1ccc(CN2C(=O)c3ccccc3Sc3ccc(C(=O)NCCN4CCOCC4)cc32)cc1	6.31µM	–	?	–
CCN(CC)CC1C(=O)N(c2ccc(OC)cc2)C1c1ccccc1 (stereo not given)	10µM	–	–	–
O=C1C(Cl)=C(NCCN2CCCCC2)C(=O)c2ccccc21	11µM	–	?	–
O=C(Nc1cc(Cl)ccc1Cl)c1cc(S(=O)(=O)N2CCCc3ccccc32)ccc1F	–	·	–	–
CC(C)NS(=O)(=O)c1ccc(Oc2ncc(C(F)(F)F)cc2Cl)cc1	?	–	–	–
CCn1cc2nc(SCC(=O)Nc3cc(OC)ccc3OC)n(Cc3ccc(Cl)cc3)c(=O)c2n1	–	–	–	–
CCN(CC(=O)Nc1cc(S(=O)(=O)N2CCCCC2)ccc1C)Cc1ccccc1	6.3µM	–	–	–
COc1ccc(/C=C2\SC(=N)N(c3nccs3)C2=O)cc1OC	10µM	–	–	–
NC(=S)NN=C1c2cc(OCCN3CCOCC3)ccc2-c2ccc(OCCN3CCOCC3)cc21	7.94µM	–	1.41µM	–
Cc1cc2nc(-c3ccc[nH]c3=O)[nH]c2cc1C	3.5µM	–	–	–
CC(C)(CO)Cc1cc(C(C)(C)C)c(O)c(C(C)(C)C)c1	7.08µM	?	–	–
CN(C)c1ccc(CNC(=O)CCc2ccc(S(=O)(=O)N3CCCCCC3)cc2)cc1	11µM	–	–	–
CCOC(=O)c1ccc(N/C(=N\S(=O)(=O)c2ccccc2C)c2ccccc2)cc1	?	–	–	–
COc1ccc(CN(C(=O)c2cnccn2)C(C(=O)Nc2ccc(F)cc2)c2ccccc2)cc1 (stereo not given)	5.62µM	–	–	–
O=C1CC(c2nc3ccccc3n2CCCOc2ccccc2)CN1c1ccc(F)cc1 (stereo not given)	?	·	–	–
Cc1ccc(NC(=O)C2(C)CCN2C(=O)c2ccccc2CCc2ccccc2)cc1C (stereo not given)	2.82µM	–	–	–
CC(C)[C@H](NC(=O)c1ccc([N+](=O)[O-])cc1Cl)C(=O)N1CCN(C/C=C/c2ccccc2)CC1	10µM	–	–	–
CCOC(=O)c1ccccc1NC(=O)CCc1nc(-c2ccc(C)cc2)no1	–	·	–	–
O=S(=O)(c1ccc(-c2csc(=Nc3ccc(OC(F)(F)Cl)cc3)n2CCCO)cc1)N1CCCC1	10µM	·	–	–
CCCNC(=O)C1(C)CCCN(Cc2cccc3ccccc23)C1 (stereo not given)	10µM	–	–	–
CCOC(=O)c1ccccc1Nc1cn(C(C)=O)c2ccccc12	–	–	–	–
SMILES	GLP1R inv ag	GLP-1R agonist	GLP1R cytotox	PTHR1 ag
CC1CCCN(Cc2nc(Cc3ccccc3Cl)no2)C1 (stereo not given)	10µM	–	–	–
CCCCCCCCCOC(=O)C(CC(=O)O)N1CCOCC1 (stereo not given)	–	–	–	–
O=C(NCc1ccc(F)cc1)c1ccc2oc(=O)n(Cc3ccccc3)c2c1	?	·	–	–
Cc1ccc(S(=O)(=O)NCC(c2ccco2)N2CCc3ccccc32)cc1 (stereo not given)	?	–	–	–
CCCCn1cnc2c(SCc3ccccc3Cl)nc(N)nc21	10µM	–	–	–
CCc1sc(C(=O)Nc2nc(C)cs2)cc1C	10µM	–	?	–
Fc1ccc(NC(=S)NC2CCN(Cc3ccccc3)CC2)cc1	?	–	–	–
Cc1ccccc1CNCCCSc1nnnn1-c1ccccc1	?	·	–	–
COc1ccccc1NC(=O)CN1C(=O)CC(c2ccc(C)c(C)c2)=Nc2ccccc21	10µM	·	–	–
C(=N\Nc1ccc2ccccc2n1)/c1ccc2c(c1)OCCO2	–	–	–	–
CCOC(=O)[C@H](CCc1ccccc1)N[C@H]1CCCN2CCC[C@@H](C(=O)O)N2C1=O	·	–	·	·
CCOc1cc2sc(N3CCC(C(=O)Nc4ccc(C)cc4C)CC3)nc2cc1Br	–	·	–	–
CCc1ccc(NC(=O)CN(c2ccc(Cl)cc2)S(=O)(=O)c2ccsc2C(=O)OC)cc1	3.2µM	·	–	–
O=c1c(-c2ccccc2)nc2ccccc2n1C(c1ccccc1)c1nc2ccccc2[nH]1 (stereo not given)	1.6µM	·	–	–
Cc1c(Cl)cccc1NS(=O)(=O)c1ccc2[nH]cc(C(=O)NC3CCCC3)c(=O)c2c1	?	·	–	–
Cn1c(=O)c2c(-c3ccccc3Br)n(C(C)(C)C)cc2n(C)c1=O	–	·	–	–
COc1ccccc1/C(C)=N/NC(=S)NCc1ccccc1	2.5µM	–	5µM	–
Cc1[nH]ccc2cc3nc4ccccc4c3cc12	10µM	–	–	–
COc1ccc2c(c1)c(CC(=O)Nc1ccccc1OC)c(C)n2C(=O)c1ccc(Cl)cc1	10µM	–	–	–
CC(C)c1ccc2oc(-c3ccc(Cl)c(NC(=O)c4cccs4)c3)nc2c1	–	–	–	–
CC(C)(C)C(=O)OCc1cc(=O)n2nc(C3CC3)sc2n1	–	·	–	–
CCOC(=O)c1c(C)[nH]c(C)c1C(=O)CSc1nc2ccccc2n1CC	–	–	–	–
CCn1c2ccccc2c2cc(/C=N/n3c(-c4cc(C)[nH]n4)n[nH]c3=S)ccc21	2.5µM	–	–	–
Cc1cc(C)cc(NC(=O)C(OC(=O)c2cccs2)c2ccccc2)c1 (stereo not given)	10µM	–	–	–
CC1(C)CC(=O)c2cc(-c3nc(-c4ccccc4)cs3)c(=O)[nH]c2C1	–	·	–	–
SMILES	GLP1R inv ag	GLP-1R agonist	GLP1R cytotox	PTHR1 ag
COc1ccc(CNC(=O)Cn2c(=O)ccc3cc(S(=O)(=O)N4CCCC4)ccc32)cc1	–	–	–	–
CCOc1ccc(NC(=O)CC2C(=O)N(c3ccc(F)cc3)C(=O)N2CCc2sccc2C)cc1 (stereo not given)	?	·	–	–
CC[C@]1(O)C[C@H]2CN(CCc3c([nH]c4ccccc34)[C@@](C(=O)OC)(c3cc4c(cc3OC)N(C=O)[C@H]3[C@@](O)(C(=O)OC)[C@H](OC(C)=O)[C@]5(CC)C=CCN6CC[C@]43[C@@H]65)C2)C1	·	–	·	·
Cc1ccc(NC(=O)c2nc(S(C)(=O)=O)ncc2N(Cc2ccc(C(C)(C)C)cc2)Cc2ccco2)cc1C	–	·	–	–
O=S(=O)(Nc1ccc(-c2ccc(N3CCCCC3)nn2)cc1)c1ccc(OC(F)(F)F)cc1	11µM	·	–	–
COc1cccc2[nH]c3c(N4CCCCC4)ncnc3c12	–	–	–	–
O=C(N/C(=C\c1ccccc1)C(=O)N1CCOCC1)c1ccc(Br)o1	–	–	–	–
